Laboratory results as given in publication PMC4336329 (PLoS ONE, 2015).
Among all 310,000 compounds or so, about 14,000 (4.5%) showed an effect of 50% or more. The effect is printed as a negative number. The list comes from a sample in which strong results are over-represented; it also holds similar structures and randomly drawn compounds.

Target: human ether-à-go-go-related gene (hERG) potassium channel (human, UniProt Q12809)
Experiment: primary screen, population patch clamp on CHO cells stably expressing hERG; higher = less effect of the substance
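Note: peak tail current of the secondary pulse compared with the same well before compound.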

Chain of human ether-à-go-go-related gene (hERG) potassium channel (Q12809 whole entry, looked up): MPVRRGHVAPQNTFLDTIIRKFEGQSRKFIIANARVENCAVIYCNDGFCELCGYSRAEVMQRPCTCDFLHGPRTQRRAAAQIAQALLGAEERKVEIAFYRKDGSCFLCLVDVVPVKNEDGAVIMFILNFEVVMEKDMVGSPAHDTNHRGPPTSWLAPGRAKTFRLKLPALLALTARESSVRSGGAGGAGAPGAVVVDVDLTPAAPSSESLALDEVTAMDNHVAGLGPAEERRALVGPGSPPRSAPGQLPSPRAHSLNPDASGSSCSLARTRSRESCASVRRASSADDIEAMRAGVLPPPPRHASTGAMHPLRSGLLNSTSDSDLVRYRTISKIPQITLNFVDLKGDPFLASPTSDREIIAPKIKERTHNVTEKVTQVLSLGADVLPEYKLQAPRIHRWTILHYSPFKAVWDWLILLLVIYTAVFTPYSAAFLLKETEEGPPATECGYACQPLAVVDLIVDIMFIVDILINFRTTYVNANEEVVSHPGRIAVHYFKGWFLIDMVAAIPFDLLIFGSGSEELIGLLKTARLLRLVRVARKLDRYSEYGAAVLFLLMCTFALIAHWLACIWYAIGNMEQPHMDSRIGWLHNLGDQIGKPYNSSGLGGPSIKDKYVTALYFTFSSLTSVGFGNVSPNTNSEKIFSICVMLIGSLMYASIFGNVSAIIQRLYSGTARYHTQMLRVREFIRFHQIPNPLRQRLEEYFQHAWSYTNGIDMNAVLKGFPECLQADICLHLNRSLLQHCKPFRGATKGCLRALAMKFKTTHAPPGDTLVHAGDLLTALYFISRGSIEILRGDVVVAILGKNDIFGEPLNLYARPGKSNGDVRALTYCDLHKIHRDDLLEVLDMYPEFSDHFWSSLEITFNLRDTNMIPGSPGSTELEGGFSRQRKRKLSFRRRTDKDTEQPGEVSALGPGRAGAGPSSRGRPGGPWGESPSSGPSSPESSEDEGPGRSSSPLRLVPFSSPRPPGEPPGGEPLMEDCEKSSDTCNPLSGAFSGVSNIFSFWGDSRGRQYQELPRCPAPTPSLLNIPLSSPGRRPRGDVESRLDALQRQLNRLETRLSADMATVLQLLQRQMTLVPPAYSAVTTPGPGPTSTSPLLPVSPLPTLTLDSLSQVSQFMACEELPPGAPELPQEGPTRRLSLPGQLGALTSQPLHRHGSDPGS

Row | Structure (SMILES) | hERG current change (%, negative = inhibition) at 10uM [%]
1 | Cc1ccc(C(C(=O)NCc2ccco2)N(C(=O)Cc2cccs2)c2cccnc2)cc1 (stereo not drawn) | 20.4
2 | O=C(Nc1nc(-c2ccccn2)cs1)c1ccc(Br)s1 | 7.34
3 | COc1ccc(-c2noc(-c3ccccc3C(=O)NCc3ccco3)n2)cc1 | 3.2
4 | Nc1nc(SCC(=O)Nc2ccccc2)nc2nc3c(cc12)CCCC3 | -1.5
5 | CCO[C@@H]1OC(C(=O)O)=C[C@H](c2cn(C(C)=O)c3ccccc23)[C@H]1CCCO | 13.7
6 | CCN1CCN(C(=O)c2cc3cc(F)ccc3[nH]2)CC1 | -65
7 | Cc1ccc2c(c1)[nH]c1c(N3CCN(Cc4ccccc4)CC3)ncnc12 | -24.5
8 | COc1cc(S(=O)(=O)NCc2ccccn2)c(OC)cc1Cl | -1.73
9 | CC(NC(=O)c1ccc(NC2=NC3CS(=O)(=O)CC3S2)cc1)c1ccccc1 (stereo not drawn) | 12.9
10 | Cc1ccnc(NC(=O)C2CCN(S(=O)(=O)c3ccc4c(c3)CC(C)N4C(=O)C3CCC3)CC2)c1 (stereo not drawn) | -0.431
11 | O=C(NCCCN1CCOCC1)c1cc(-c2ccc(Cl)s2)nc2ccccc12 | -44.1
12 | Cc1cc(NC(=O)C2CCCN(S(=O)(=O)c3c(C)noc3C)C2)n[nH]1 (stereo not drawn) | -16.1
13 | Cn1c(OCc2cccnc2)nc2c1c(=O)n(Cc1ccc(F)cc1)c(=O)n2C | -51.9
14 | CN1CCN(c2nnc(-c3cccs3)c3ccccc23)CC1 | -53.9
15 | Cc1oc2cc(O)ccc2c(=O)c1Oc1ccccc1 | -10.2
16 | c1ccc(CN2CCN(c3ncnc4c3[nH]c3ccccc34)CC2)cc1 | -62.5
17 | Cc1cc(C)cc(Oc2c(C(F)(F)F)oc3cc(OCC(=O)O)ccc3c2=O)c1 | 4.25
18 | O=C(Nc1ccnn1C1CCN(C/C=C/c2ccccc2)CC1)c1ccccc1Cl | -83.8
19 | Cc1ccc(NC(=O)C2CCN(C(=O)[C@@H]3Cc4ccccc4CN3)CC2)cc1 | -67.3
20 | Cc1ccccc1C(=O)Nc1cc(S(=O)(=O)N2CCCCC2)ccc1N1CCN(C)CC1 | -37.4
21 | Cc1ccc2c(c1)nnn2C1CCN(S(=O)(=O)c2ccc(C(=O)NC3CCCC3)cc2)CC1 | 15.9

Row | Structure (SMILES) | hERG current change (%, negative = inhibition) at 10uM [%]
22 | C/C(=N\NC(=O)c1ccccc1O)c1cccc(NC(=O)c2ccccc2)c1 | -0.335
23 | CN(C(=O)N1CCN(c2ccccn2)CC1)c1ccccc1 | 7.47
24 | CC(=O)O[C@@]12CO[C@@H]1C[C@H](OC1OCC(O)C(O)C1O)[C@@]1(C)C(=O)[C@H](O)C3=C(C)[C@@H](OC(=O)[C@H](O)[C@@H](NC(=O)c4ccccc4)c4ccccc4)C[C@@](O)([C@@H](OC(=O)c4ccccc4)C12)C3(C)C (stereo partly drawn) | -7.05
25 | COc1ccc(-c2cn(-c3ccccc3)c(=S)[nH]2)cc1OC | 16.1
26 | CCOC(=O)c1sc(=S)n(-c2ccc(OC)cc2)c1N | 15.2
27 | Cc1ccc(C(=O)Nc2ccccc2C(=O)NCc2ccccc2)cc1 | 5.63
28 | Fc1ccc(Cn2nnnc2C(c2ccc(Cl)cc2)N2CC=C(c3ccc(F)cc3)CC2)cc1 (stereo not drawn) | 10.1
29 | CCOC(=O)Cc1csc(NC(=O)c2ccc3c(c2)OCO3)n1 | -22.8
30 | O=C(Cn1cncn1)N/N=C/c1cccc(Cl)c1 | 16.3
31 | COc1cccc(-c2nn3c(-c4cc(C)[nH]n4)nnc3s2)c1 | -57.5
32 | Cc1nc(-c2cccnc2)sc1C(=O)N/N=C/c1ccccc1Cl | -75.5
33 | COC(=O)c1c(-c2ccc(F)cc2)csc1NC(=O)c1ccco1 | 22.9
34 | CCCCN(C(=O)NC(=O)Nc1cc(C)ccc1C)S(C)(=O)=O | 17.9
35 | CC1(C(=O)Nc2nnc(SCc3ccccc3)s2)Cc2ccccc2C(=O)O1 (stereo not drawn) | -24.6
36 | O=c1c(Cl)c(N2CCN(S(=O)(=O)c3ccc(F)cc3)CC2)cnn1-c1cccc(Cl)c1 | -29.4
37 | O=C(/C=C/c1ccc(Cl)cc1)N(Cc1ccccc1)C1CCS(=O)(=O)C1 (stereo not drawn) | -75
38 | CCC(C)[C@H](NC(=O)N1CCCCCC1)C(=O)OC (stereo partly drawn) | 5.25
39 | CCN1CCN(CC(O)COCc2cc(OC)c(OC)c(OC)c2)CC1.Cl (stereo not drawn) | 22.2
40 | CCc1cc(C(=O)c2ccc(OC)cc2)c(NC(=O)CN2CCCC2)s1 | -12.4
41 | O=c1c2ccccc2nc(/C=C/c2ccc(O)cc2)n1CCc1ccccc1 | -17.3
42 | CCN(CC)C(=O)C1CCCN(C(=O)CCn2nnnc2CN2CCOCC2)C1 (stereo not drawn) | 17.7
